Measured values: PubChem BioAssay AID504715 (Sanford-Burnham Center for Chemical Genomics, 2011)
The list shows a part of the results. A number with no mark means an inactive call.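 Rule for the calls: active = compounds giving 40% or more inhibition at 20 µM in any one of the three replicates; inactive = the rest.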

Target: Uracil-DNA glycosylase (Escherichia coli (strain K12)) (UniProt P12295)
Assay: uracil-DNA glycosylase inhibition, oligo cleavage readout – biochemical, single concentration, fluorescence, FAM/TAMRA oligo, counter-screen for APOBEC3G inhibitor project, confirmation (AID 504715);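 note: plate controls were DMSO wells with UDG and oligo for no effect and DMSO wells lacking both for full effect; inhibitors lower the FAM signal released by uracil excision and alkaline cleavage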
Conditions: UDG counterscreen, at 20 µM, hits give high values

Sequence of Uracil-DNA glycosylase (Escherichia coli (strain K12)) (P12295 whole entry, looked up): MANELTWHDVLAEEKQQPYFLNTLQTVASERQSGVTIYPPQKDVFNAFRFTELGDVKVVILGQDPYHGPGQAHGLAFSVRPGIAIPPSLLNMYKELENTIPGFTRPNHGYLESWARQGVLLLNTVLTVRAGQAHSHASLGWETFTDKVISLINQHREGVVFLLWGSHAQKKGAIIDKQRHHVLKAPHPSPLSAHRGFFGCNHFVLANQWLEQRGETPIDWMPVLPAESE

| Compound | inhibition [%] |
| --- | --- |
| S=c1[nH]ccn1-c1ccc(Cl)cc1 | 2.81 |
| CCc1c(C)[nH]c(=S)c(C#N)c1C | -0.5 |
| CC(=O)N(C1=C(Cl)C(=O)c2ccccc2C1=O)c1ccc(C(=O)O)cc1 | -2.05 |
| S=c1[nH]nc(NCCc2ccccc2)s1 | -0.78 |
| CCC(CC)c1nnc(NC(=O)C2CCN(C(=O)c3ccco3)CC2)s1 | 4.07 |
